Measurements from PubChem BioAssay (NCATS).
Records with an inconclusive call do not appear. Unmarked numbers belong to inactive results. Activity calls are given as the source filed them. Calls come from the whole dose curve; as a rule, active = well fitted cell-killing curve with a large enough effect; inconclusive = small, poorly fitted or top-dose-only effect, or effect the other way; inactive = no such curve, though single readings can be large or run the other way.

Experiment: Quantitative High-Throughput drug screen in 47 multiple myeloma cell lines against the NCATS MIPE library collection: VP6_DJ cell viability assay (AID 1919867); note: nearly all actives have a fitted effect of over 40% in size;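 for viability (% of DMSO): 100% = DMSO-only wells and 0% = wells with media alone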
Conditions: ATP luminescence, 48 h; series mostly up to 45.8 µM; viability (% of DMSO): at the top concentration
In short: (§1)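 Cells were exposed to library compounds for 48 hours, after which ATP was measured by CellTiter-Glo. Signal was taken as median relative luminescence units.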
Potency is the fitted concentration of half-maximal effect.

| Structure (SMILES) | viability (% of DMSO) | Potency |
| --- | --- | --- |
| CCCCCCCCCCCCCCCCCCCCCCO | 109% |  |
| CCc1nc(N)nc(N)c1-c1ccc(Cl)cc1 |  | 3.32 µM (active) |
| O=C1c2c(O)cc(O)cc2OC(c2ccc(O)c(O)c2)C1O (configuration not stated) | 149% |  |
| CC(=O)N1CCN(c2ccc(OC[C@H]3CO[C@](Cn4ccnc4)(c4ccc(Cl)cc4Cl)O3)cc2)CC1 |  | 11.8 µM (active) |
| CC1(C)CCC(C)(C)c2cc(NC(=O)c3ccc(C(=O)O)cc3)ccc21 |  | 18.7 µM (active) |
| CCC1=C(C)CN(C(=O)NCCc2ccc(S(=O)(=O)NC(=O)NC3CCC(C)CC3)cc2)C1=O (configuration not stated) | 142% |  |
| O=c1oc2cc(O)ccc2s1 | 115% |  |

Experiment: Quantitative High-Throughput drug screen in 47 multiple myeloma cell lines against the NCATS MIPE library collection: UTMC2_PLB cell viability assay (AID 1919868); note: nearly all actives have a fitted effect of over 55% in size;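 for viability (% of DMSO control): 100% = DMSO-only wells and 0% = media-only wells without cells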
Conditions: CellTiter-Glo ATP luminescence, 48 h; series mostly up to 45.8 µM; viability (% of DMSO control): at the top concentration
In short: as §1

| Structure (SMILES) | viability (% of DMSO control) | Potency |
| --- | --- | --- |
| C[Se]CCC(N)C(=O)O (configuration not stated) | 129% [at 92.2 µM] |  |
| Nc1nc(Cl)nc2c1ncn2[C@H]1C[C@H](O)[C@@H](CO)O1 |  | 2.35 µM (active) |
| Cc1cccc(CN2CCN(C(c3ccccc3)c3ccc(Cl)cc3)CC2)c1 (configuration not stated) |  | 20.9 µM (active) |
| Cc1cc(=O)c2c(O)c3c(O)cc(=O)c4c3c3c(cc(O)c1c23)C(C)(C)C=4O |  | 0.296 µM (active) |
| CN(C)C(=O)[C@H](O)[C@H](Cc1ccccc1)NC(=O)c1cc2cc(Cl)ccc2[nH]1 |  | 3.32 µM (active) |
| CC(=O)NC[C@H]1CN(c2ccc(N3CCOCC3)c(F)c2)C(=O)O1 | 154% |  |
| O=C(O)c1cn(-c2ccc(F)cc2)c2cc(N3CCNCC3)c(F)cc2c1=O | 127% |  |
| C[C@H](Cn1cnc2c(N)ncnc21)OCP(=O)(O)O | 121% |  |
| CC(=O)N1CCN(c2ccc(OC[C@H]3CO[C@](Cn4ccnc4)(c4ccc(Cl)cc4Cl)O3)cc2)CC1 | 159% |  |
| O=c1oc2cc(O)ccc2s1 | 136% |  |
